# Screens (PubChem)
# The sample as a whole holds a higher share of hits than the screen did.
# Glioma ERSR ind – induces the endoplasmic reticulum stress response in human glioma cells | U87-MG GRP78 promoter luciferase reporter, 16 h | Potency, µM, without a hit: at the highest dose activation, actives largely listed as activators | 0.02% of 420,000 active; note: series mostly up to about 76 µM; % of control where 0% means no effect; nearly all actives have a fitted effect of over 35% in size
#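 Stably transfected U87-MG glioma cells carrying a GRP78-based luciferase sensor; 16 h compound incubation. Luminescence end-point read 10 min after Bright-Glo addition at room temperature.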
# ALOX12 inh – ALOX12 (human) lipoxygenase inhibition. P18054. purified 12hLO, xylenol orange hydroperoxide absorbance. Potency, µM (doses to about 108 µM), without a hit: top-dose activity change, negative = inhibition, most hits filed as inhibitors. 1.1% of 580,000 active. AID 1671190; note: % is set by controls: 0 for no effect and ±100 for the full control effect
# Target sequence (P18054 whole entry, looked up): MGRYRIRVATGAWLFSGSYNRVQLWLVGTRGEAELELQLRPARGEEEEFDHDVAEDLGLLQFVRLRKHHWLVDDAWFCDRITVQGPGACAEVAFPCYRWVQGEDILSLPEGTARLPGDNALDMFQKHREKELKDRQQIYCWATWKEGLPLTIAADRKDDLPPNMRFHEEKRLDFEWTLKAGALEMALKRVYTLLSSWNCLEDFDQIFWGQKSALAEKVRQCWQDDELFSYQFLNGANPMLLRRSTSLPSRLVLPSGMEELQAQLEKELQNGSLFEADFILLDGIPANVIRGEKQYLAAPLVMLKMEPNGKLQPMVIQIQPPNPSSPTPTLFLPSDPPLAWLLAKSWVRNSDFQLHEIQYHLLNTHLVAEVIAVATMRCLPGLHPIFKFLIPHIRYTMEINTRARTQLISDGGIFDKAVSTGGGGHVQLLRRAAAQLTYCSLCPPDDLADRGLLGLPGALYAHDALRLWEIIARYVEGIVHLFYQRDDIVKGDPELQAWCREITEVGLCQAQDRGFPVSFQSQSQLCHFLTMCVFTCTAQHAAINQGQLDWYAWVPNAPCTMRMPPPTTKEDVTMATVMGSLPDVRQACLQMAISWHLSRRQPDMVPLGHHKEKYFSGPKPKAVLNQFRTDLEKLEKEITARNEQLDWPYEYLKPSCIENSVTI
#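 Hydroperoxide product was detected by ferrous iron/xylenol orange as the 573 to 405 nm absorbance ratio. Arachidonic acid at 40 uM (final) was turned over for 30 min at room temperature by 150 nM human 12hLO, pH 7.0 Hepes buffer, after 15 min compound preincubation.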
# G9a inh – blocks human histone lysine methyltransferase G9a. G9a H3K9 monomethylation, AlphaScreen, 2 h. Potency, µM (doses to about 102 µM), for inactives: at the highest dose activity, negative = inhibition, actives largely listed as inhibitors. 8.8% of 350,000 active. AID 504332; note: % is set by controls: 0 for no effect and ±100 for the full control effect; nearly all actives have a fitted effect of over 75% in size
#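 Compounds were preincubated with 20 nM G9a for 15 min, after which biotinylated H3K9 peptide (500 nM) and SAM (20 uM) started a 2 h room-temperature reaction. Monomethylated product was quantified by antibody-based AlphaScreen chemiluminescence.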
# VDR inh – blocks the human vitamin D receptor; P11473; Potency, µM, inactives show max response, negative = inhibition, hits mostly inhibitors; AID 504847; VDR-SRC2-3 peptide fluorescence polarization, 2 h; 0.93% of 400,000 active; note: % is set by controls: 0 for no effect and ±100 for the full control effect
#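 Measured by FP: displacement of SRC2-3 coactivator peptide from VDR by library compounds, following a two-hour ambient incubation.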
# Sfp PPTase inh – inhibitors of Bacillus subtilis Sfp phosphopantetheinyl transferase. Potency, µM, for inactives: largest response in the series, negative = inhibition, actives largely listed as inhibitors. AID 1490. 3.5% of 310,000 active. Q9F4F7. Biochemical Sfp PPTase activity, qHTS;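 note: the enzyme is Sfp with the accession as filed and its product quenches rhodamine fluorescence; 0% = enzyme reaction without inhibitor and -100% = no enzyme wells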
#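 Sfp 15 nM + cpd, 15 min RT; start w/ rhodamine-CoA 5 uM, BHQ-2-YbbR 12.5 uM (final); 50 mM Hepes pH 7.6, 10 mM MgCl2, 0.01% NP-40, 0.01% BSA; read 525/598 nm at 0 and 30 min.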
# Starred values were filed as active, the others as inactive; ? = inconclusive; · = no result shown; [ ] = dose if it differs, or a comment. Calls come from the whole dose curve; as a rule, active = well fitted curve in the direction sought with a large enough effect; inconclusive = small, poorly fitted or top-dose-only effect, or another doubt; inactive = no such curve, though single readings can be large; an effect the other way counts as inactive or inconclusive. Potency is the fitted concentration of half-maximal effect.
SMILES,Glioma ERSR ind,ALOX12 inh,G9a inh,VDR inh,Sfp PPTase inh
Cc1cc(C(=O)N2CCCC3(CCNCC3)CC2)c2cnn(C(C)C)c2n1,·,20µM*,·,·,·
COc1ccc(N2Cc3cccc(C(=O)NCc4ccc(F)cc4)c3C2=O)cc1,·,-18%,·,·,·
O=S1(=O)CC(N2CCN(Cc3ccccc3F)CC2)CN1Cc1cn(Cc2ccc(C(F)(F)F)cc2)nn1 (stereo not given),·,40µM*,·,·,·
CCCS(=O)(=O)c1nc(S(=O)(=O)c2ccc(C)cc2)c(N2CCc3ccccc3C2)s1,-3%,-20%,35µM*,1%,-9%
O=[N+]([O-])c1ccc(C=Nc2cccc3ccccc23)s1,-4%,·,10µM*,-8%,-2%
CN(C)CCNCC1CCCO1 (stereo not given),·,13%,·,·,·
Cn1cc(Br)c(C(=O)NC(=S)Nc2ccc(S(N)(=O)=O)cc2)n1,2%,?,45µM*,13%,-81%
CC(C)(C)N(NS(=O)(=O)c1ccc(F)cc1)c1ccccc1,1%,14%,8.9µM*,45µM*,-30%
O=C(O)C(=O)/C(=C/c1ccsc1)c1ccc2ccccc2n1,·,8.9µM*,·,·,·
Cc1ccc(S(=O)(=O)N2CCCCC2)cc1NC(=O)CNc1ccc(C(F)(F)F)cc1,-6%,-14%,56µM*,12%,·
CC1CCCC(C)N1C(=O)c1ccccc1 (stereo not given),·,1%,·,·,·
c1cnc2nc(-c3c[nH]c4ncccc34)[nH]c2c1,·,40%[176 µM],·,·,·
COc1ccc(N2CC(C(=O)Nc3nnc(SCC(=O)N4CCOCC4)s3)CC2=O)cc1 (stereo not given),-1%,-9%,35µM*,-23%,50µM*
CCN(CC)CC(=O)Nc1ccc2c(c1)N(C(=O)CN(CC)CC)c1ccccc1CC2,-3%,-2%[57.4 µM],56µM*,18%,-3%
COc1ccc(NS(=O)(=O)NC(=O)c2c(C)n(C)c3ccccc23)cc1,2%,5%,40µM*,9%,-2%
O=C(NC1CCCc2ccccc21)c1ccc2c(Cl)c3c(nc2c1)CCCC3 (stereo not given),·,-17%,·,·,·
Nc1nc(Nc2ccc(F)cc2)sc1C(=O)c1ccccc1Cl,·,-25%,·,·,·
CC1CCCCN1CC(=O)Nc1ccc(N2CCCCCC2)cc1 (stereo not given),-4%,?,3.2µM*,-8%,45µM*
CC1(C(=O)N2C[C@@H](Oc3ccccc3)C[C@H]2C(=O)N2CCOCC2)CCCCC1,·,12%,·,·,·
C=C(C)[C@@H]1CC=C(CN2CCN(Cc3ccccc3)CC2)CC1,-2%,-27%,50µM*,5%,0%
COc1ccc(N2CCN(C(=O)C(=O)c3cn(CC(=O)N4CCOCC4)c4ccccc34)CC2)cc1,-6%,5%,·,-7%,1%
CN(C)c1ccc(S(=O)(=O)N2CCCCC2)cc1NC(=O)CN1C(=O)NC2(CCCC2)C1=O,-2%,-7%,14µM*,-6%,·
CCCCCc1coc2cc(O)ccc2c1=O,·,-29%,·,·,·
Cc1nn(CC(=O)N2CCCCCC2)c(=O)c2nc(-c3ccccc3)sc12,·,-16%,·,·,·
CCN(C(=O)COC(=O)c1cc(-c2ccc(C)o2)nc2ccccc12)C1CCS(=O)(=O)C1 (stereo not given),0%,?,2µM*,-1%,20µM*
SMILES,Glioma ERSR ind,ALOX12 inh,G9a inh,VDR inh,Sfp PPTase inh
CN(C)NC(=S)NC1(C)CCS(=O)(=O)C1 (stereo not given),-7%,3%,-132%[59 µM],16%,89µM*
COc1ccc(C(=O)COC(=O)c2csc(Nc3ccc(C)cc3)n2)cc1,·,-12%,·,·,·
CCCCC(=O)n1nc(-c2ccc(Cl)cc2)nc1N,·,6%,·,·,·
O=C1CCN(C(=O)C2CC=CC2)CCCC(c2nc(-c3cccnc3)no2)CCN1 (stereo not given),·,20%,·,·,·
CC(C)(C)n1nc2c(c1NC(=O)Cc1ccc(F)cc1)CSC2,3%,?,45µM*,1%,?
COc1cc(C(=O)OCCNC(=O)c2cccnc2)cc(OC)c1OC,-1%,?,·,9%,·
CCOC(=O)c1c(NC(=O)/C=C/c2ccc(C)o2)sc(C)c1C,-2%,?,8.9µM*,-20%,35µM*
O=C(O)CSCC(=O)N1N=C2/C(=C/c3ccccc3)CCCC2C1c1ccccc1 (stereo not given),-3%,-22%,50µM*,-12%,0%
Cn1nc(C(=O)OCc2nc(-c3ccc4c(c3)OCO4)no2)c2ccccc21,·,-11%,·,·,·
Cc1ccc(S(=O)(=O)N2CCN(C(=O)c3ccc(Br)o3)CC2)c(C)c1,-3%,?,79µM*,-14%,11%
O=c1[nH]c2ccc(N=Cc3c(O)ccc4cc(Br)ccc34)cc2[nH]1,-4%,-27%,1.6µM*,?,3%
Cc1ccc2ncn(Cc3ncc(-c4cccc(Cl)c4)o3)c(=O)c2c1,·,-29%,·,·,·
CC(OC(=O)c1cc(=O)c2ccccc2o1)C(=O)Nc1ccc(N(C)C)cc1 (stereo not given),0%,-29%,3.2µM*,-10%,·
COc1cccc(/C=N/NC(=O)CCn2c3ccccc3c3ccccc32)c1,2%,2%,18µM*,10%,17%
CC1=C(C(=O)Nc2cc(C(=O)N3CCN(c4cccc(C)c4C)CC3)ccc2C)SCCO1,2%,-23%,32µM*,-16%,-5%
CC(C)NC(=O)c1cc2n(n1)C(C(F)(F)F)CC(c1ccco1)N2 (stereo not given),2%,-3%,0%,-14%,10%
COc1ccc(C(=O)N2c3ccccc3C=CC2C#N)cc1 (stereo not given),-4%,-13%,-1%[59 µM],-4%,3%
CSc1ccccc1NC(=O)CN1CCCCC1C (stereo not given),-3%,-7%,3%,-4%,0%
CN1c2cc(C(=O)Nc3ccc(Oc4ccccc4)cc3)ccc2C(=O)N2CCCCC21 (stereo not given),·,-29%,·,·,·
NC(C(=O)O)C(c1ccccc1)C(F)F (stereo not given),5%,·,11µM*,0%,?
CC1(C)CC(=O)C(C=Nc2ccc(C(=O)c3ccccc3)cc2N=CC2=C(O)CC(C)(C)CC2=O)=C(O)C1,-1%,?,40µM*,?,-89%
COc1ccc(-n2nc(C(=O)NCC(=O)NCCCN3CCCCCC3)c3ccccc3c2=O)cc1Cl,-1%,-18%,25µM*,7%,-21%
Cc1c2c(c(O)c3c(O)cccc13)C(=O)O[C@H]2C1C(N(C)C)C(O)=C(C(N)=O)C(=O)[C@H]1O (stereo not given in full),-1%,·,·,16µM*,?
O=C(NC(=S)Nc1ccccn1)c1ccc([N+](=O)[O-])cc1,0%,1%,79µM*,-13%,-29%
O=C(NCCCN1CCOCC1)C1CCN(S(=O)(=O)c2cccc(C(F)(F)F)c2)CC1,1%,6%,30%[12.7 µM],-13%,·
